Compounds with a hit are over-represented: about 6.1% of the library has one in this group of screens.
D1 PAM = enhances dopamine response at the human D1 receptor. HEK293 TREx D1 cells, calcium flux, dopamine EC20 potentiation. hit rate 0.036% among 360,000. potentiation, % at 10 µM; in the data active = potentiation above about 30%; note: 0% is about no effect
Target sequence (P21728 whole entry, looked up): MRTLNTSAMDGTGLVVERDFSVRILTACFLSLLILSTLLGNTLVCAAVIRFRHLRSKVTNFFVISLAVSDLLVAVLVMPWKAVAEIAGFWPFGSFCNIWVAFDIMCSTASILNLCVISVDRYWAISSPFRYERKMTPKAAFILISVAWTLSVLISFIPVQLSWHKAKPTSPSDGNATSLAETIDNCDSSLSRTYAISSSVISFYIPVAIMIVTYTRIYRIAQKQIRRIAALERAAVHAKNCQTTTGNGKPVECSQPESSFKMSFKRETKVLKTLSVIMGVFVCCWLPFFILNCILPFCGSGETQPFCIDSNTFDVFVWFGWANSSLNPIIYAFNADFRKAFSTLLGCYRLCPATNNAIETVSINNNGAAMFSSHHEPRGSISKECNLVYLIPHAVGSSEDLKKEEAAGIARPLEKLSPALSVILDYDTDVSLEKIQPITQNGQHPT
ERG-DNA inh = ERG Ets/DNA interaction inhibition; P11308; fluorescence polarization, His-ERG Ets domain / labelled DNA; Potency, µM (titrated, usually from 76.9 µM), for the others: at the top dose FP activity, negative = inhibition, actives largely listed as inhibitors; hit rate 0.028% among 370,000; AID 624246; active = well fitted inhibition curve with a large enough effect in the polarisation, with a control signal flat; inconclusive = small, poorly fitted or top-dose-only effect, or effect the other way, or a change in a side signal; inactive = no such curve, though single readings can be large or run the other way; the % refers to the polarisation;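 note: polarization taken with two DNA probes labelled with fluorescein and Texas red; potency is the fitted concentration of half-maximal effect; % of control where 0% means no effect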
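His-tagged ERG Ets domain (1 uM in the protein solution; 300mM KCl, 50mM Tris-HCl, 1mM EDTA, 1mM DTT, pH 7.5) received compound, then a probe mix of 5 nM fluorescein-DNA and 100nM Texas-615-DNA. Fluorescence polarization was read for both dyes.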
DRD3 agonist = agonists of human D3 dopamine receptor. D3R DiscoveRx beta-arrestin cells, luminescence, 90 min. P35462. hit rate 0.58% among 410,000. max activation, %; in the data active = max activation above about 30%; note: 0% is about no effect
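Agonist mode: compounds and dopamine controls were applied to plated cells for 90 min at 37 degrees C after an overnight attachment at 1500 cells/well. Luminescent read-out followed 30 - 60 minutes at room temperature with DiscoveRx detection reagent.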
D1 antag = antagonists of human D1 dopamine receptor; hit rate 3.2% among 360,000; activity change, negative = inhibition, % at 10 µM; P21728; AID 504652; HEK293 TREx D1 cells, calcium flux, dopamine EC80; stronger effect = lower value; in the data active = activity change below about -30%; note: % is set by controls: 0 for no effect and ±100 for the full control effect
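After overnight tetracycline induction at 30 C, force-coupled D1 HEK293 cells took up a no-wash calcium dye at room temperature. Compounds were added and monitored 180 s, and the response to EC80 dopamine was then recorded.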
DRD3 antagonist = antagonists of human D3 dopamine receptor; D3R cells, DiscoveRx beta-arrestin luminescence, antagonist mode; stronger effect = lower value; max response, negative = inhibition, %; hit rate 2.5% among 360,000; in the data active = max response below about -50%; inconclusive = no clear call, values can overlap the other calls; note: % is set by controls: 0 for no effect and ±100 for the full control effect
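Cells plated overnight at 1500 cells/well, then exposed to library compounds with dopamine controls for 90 minutes at 37 degrees C. DiscoveRx reagent added for 30–60 minutes at room temperature; luminescence read, quantitative HTS format.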
D1 ag = agonists of human D1 dopamine receptor; hit rate 1% among 360,000; activation, % at 2 µM; HEK293 T-REx D1 cells, calcium flux, agonist mode; P21728; AID 504660; in the data active = activation above about 30%; note: 0% is about no effect
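Agonism was scored from calcium flux recorded over 180 s (1 read/s) after pintool compound addition, following a 10-cycle baseline. Cells were inducible force-coupled HEK293 TREx D1, plated overnight at 30 C and loaded with no-wash calcium dye.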
* hit, by the source's call; ? = inconclusive; . = not tested or not shown; ! = not active in a repeat.

SMILES	D1 PAM	ERG-DNA inh	DRD3 agonist	D1 antag	DRD3 antagonist	D1 ag
CCc1cccc(NC(=O)c2ccc3c(c2)c(C)c(C)n3Cc2ccc(F)cc2)c1	-2.9	0.2%	-1.1	-10.9	.	5.7
Cc1ccccc1NC(=O)CSc1ccc(-c2cccs2)nn1	-2.4	-6.3%	3.0	5.0	.	4.3
COc1ccc(CNc2nc(NCc3ccc(OC)c(OC)c3)n(C(=O)c3cccs3)n2)cc1OC	2.3	17.5%	45.4*	1.7	59.9	3.1
COc1ccc(CN2CCN(C3CCSCC3)CC2CCO)c(C)c1C (stereo not given)	3.1	6.9%	-23.9	-8.3	-64.3*	5.3
CCC(c1nnnn1C1CCCCC1)N(Cc1ccco1)Cc1cc2ccc(OC)cc2[nH]c1=O (stereo not given)	9.6	-5.1%	4.0	33.4	-2.6	2.7
O=C(O)c1ccccc1NC(c1ccccc1)c1ccc2cccnc2c1O (stereo not given)	.	4.7%	-1.9	.	-95.3*	.
CN1CCN(CCC(=O)N2c3ccccc3Sc3ccc(Cl)cc32)CC1	-6.7	-15.5%	-13.2	-23.4	-50.9*	5.4
N#Cc1cc([N+](=O)[O-])ccc1N1CCN(c2ccccc2O)CC1	-13.0	-2.5%	0.2	-30.2*	-16.9	24.0
COC(=O)c1ccc(NC(=O)c2nc(S(=O)(=O)Cc3cccc(C)c3)ncc2Cl)cc1	9.5	3.8%	-28.1	32.4	-53.1*	-0.1
CC(Sc1ccc2nnc(-c3ccc(F)cc3)n2n1)C(=O)O (stereo not given)	-4.0	5.3%	-4.4	-12.5	-21.6	1.8
CCOC(=O)C1=NOC2(C1)C(=O)Nc1ccc(OC(F)(F)F)cc12 (stereo not given)	.	.	-1.6	.	-87.2*	.
Cc1ccc(N2CC(C(=O)N/N=C/c3sccc3C)CC2=O)cc1 (stereo not given)	-0.3	-2.5%	-3.1	14.5	1.8	2.3
COc1ccc(N2CCN(C(=O)C3(S(=O)(=O)c4ccc(C)cc4)CC3)CC2)cc1	-2.7	-2.4%	-11.1	-58.4*	-2.1	3.4
CNc1nc(-c2cccc(C(=O)N(C)C)c2)cn2ccnc12	.	.	1.2	.	0.0	.
CCN1CCc2c(sc(NC(=O)Cc3ccccc3)c2C(N)=O)C1	-1.9	-2.0%	-14.7	-23.8	?	6.2
O=C(C1CCN(S(=O)(=O)c2ccccc2F)CC1)N1CCc2ccccc21	2.9	4.3%	-2.7	-6.2	-8.1	6.0
Nc1cccc(-c2nc3ccc(C(=O)c4ccccc4)cc3[nH]2)c1	-4.1	-11.1%	0.6	-31.3*	-4.1	1.4
NC(=O)c1nn(-c2ccccc2)nc1NC(=O)CSc1nnnn1-c1ccc(Cl)cc1	-7.3	10.0%	-4.8	-23.1	-12.5	3.0
O=C(CCC(=O)N1CCN(C(=O)c2ccco2)CC1)c1ccc(F)cc1	-10.8	27.3%	0.4	-3.6	0.2	1.4
c1coc(CNc2nc(N3CCCCC3)nc3ccccc23)c1	-19.6	-8.9%	-19.6	-31.7*	?	19.1
Cc1ccc2c3c([nH]c2c1C)-c1nonc1CC3	2.8	-1.5%	1.3	14.5	29.2	-0.3
COc1ccc(C(=O)OCC(=O)Nc2ccc(Cl)c(C(F)(F)F)c2)c(OC)c1OC	-9.1	-2.3%	4.7	-10.8	8.6	5.4
Cc1ccc2[nH]c(-c3ccccc3)c(CN3CCN(C)CC3)c(=O)c2c1	-1.2	.	-8.0	-13.4	-76.0*	2.4
Cc1cccc(C)c1NC(=O)C(NC(=O)c1ccccn1)c1ccc([N+](=O)[O-])cc1 (stereo not given)	1.1	10.9%	-5.1	-4.5	-52.5*	3.0
CN(C)/C=N/c1nc2nccc(-c3ccccc3)n2n1	-1.9	-5.2%	-1.9	11.2	10.6	0.8
SMILES	D1 PAM	ERG-DNA inh	DRD3 agonist	D1 antag	DRD3 antagonist	D1 ag
FC(F)(F)c1cc(-c2ccccc2)nc(NCc2cccnc2)n1	-4.7	-2.7%	1.6	7.6	?	5.1
Cc1ccc(-n2c(C)c3c(C)nnc(C)c3c2C)cc1C	2.1	2.8%	1.7	10.5	-57.9*	0.1
Cc1cc(-n2c(SCC(=O)NCc3cccs3)nc3n[nH]c(C)c3c2=N)ccc1Cl	-14.7	-0.5%	-7.9	-42.0*	3.1	3.4
C[C@]1(O)CC(=O)C=C[C@H]1Nc1ccccc1	.	3.8%	-21.0	.	-51.7*	.
CCOC(=O)c1cc(C)sc1NC(=O)CSc1nccn1C	-2.0	8.3%	-5.7	42.2	-9.0	6.2
O=C(CSc1nccn1Cc1ccco1)Nc1cccc(F)c1	1.3	-1.7%	-7.5	-0.4	-9.4	31.3*!
Cc1ccc(Nc2cc(C)nc3c(C)cccc23)cc1	-12.2	5.7%	-3.3	-32.6*	9.5	-0.1
Cc1c(C)n(Cc2ccccc2)c2ccc(C(=O)NCc3ccco3)cc12	-7.7	-7.0%	-14.3	-70.3*	.	6.8
CC(=O)Nc1ccc(S(=O)(=O)Nc2cccc(-c3ccc4nncn4n3)c2)cc1	3.4	10.3%	-1.9	2.0	-9.4	0.9
CCOC(=O)C1CCN(Cc2cc(=O)oc3cc(C)c(Cl)cc23)CC1	-0.5	9.0%	35.8*	-1.0	10.8	3.0
Nc1nnnn1/N=C/C=C/c1ccccc1	-2.9	0.8%	-0.1	2.6	7.3	0.5
CC(=O)Nc1ccc(NC(=O)COc2ccc([N+](=O)[O-])cc2)cc1	-3.4	69.1%	1.5	-1.4	5.3	1.2
Cc1cc2[nH]c(=O)c(=O)[nH]c2cc1S(=O)(=O)N1CCN(c2ccccc2)CC1	-9.8	14.6%	-0.7	-2.7	3.3	-0.3
CC(C)CCOc1ccccc1Cn1c(=O)sc2ccccc21	-4.0	2.7%	-4.5	14.0	.	34.8*
O=C(Nc1cccc2ccccc12)N(CCO)C1CCS(=O)(=O)C1 (stereo not given)	3.0	3.2%	3.5	-71.0*	-11.7	-2.4
O=C(NCc1ccncc1)c1cc(C(=O)C2CCCCC2)c[nH]1	-0.4	10.2%	-4.1	12.6	-10.6	0.8
Cc1ccc(CSc2ccc(S(=O)(=O)N3CCCC3)cn2)cc1	-4.0	7.2%	-3.2	-21.0	-11.7	10.3
CN(CC(=O)Nc1ccc(N2CCOCC2)cc1)C(=O)CCCOc1ccc(Cl)cc1Cl	-6.3	-4.5%	-0.9	-5.9	8.4	4.0
COc1ccccc1CCNC(=O)c1ccc2c(c1)c(C)c(C)n2Cc1ccc(Cl)cc1	-4.3	0.8%	-10.7	-2.6	.	2.2
